Only a sample is shown.
aSyn 5UTR act: Activators via SNCA 5'UTR binding, MLPCN. alpha-synuclein 5'UTR reporter, activators screen. activity score, % (tested at 7.5 µM), hits read low. hit rate 7.1% among 300,000; in the data active means activity score below about -60%
The depositor's hits bear a star.

SMILES	aSyn 5UTR act
CCOc1ccc(C(=O)CCCC(=O)c2ccc(OCC)cc2)cc1	-82*
COc1cccc(CNc2ccc3c(c2)ncn3C(C)C)c1OC	-87*
Cc1cc(C(=O)COC(=O)c2ccc(Br)o2)c(C)n1Cc1ccco1	-116*
Cn1c(=O)c(-c2cc(Br)ccc2N)nc2ccccc21	-64*
O=C(NC(=S)Nc1ccc(Br)cn1)c1cccs1	-172*
O=C(NC(=S)Nc1ccc(Cl)cn1)c1cccs1	-92*
Cn1c(CNc2ccc(F)cc2)nc2ccccc21	-123*
COc1cc2c(cc1NC(=O)c1ccco1)CCCC2	-278*
O=C(COc1ccc(Br)cc1Br)NC1CCCC1	-113*
O=C(O)c1ccc(/C=N/Nc2ccc(C(F)(F)F)cn2)cc1	-172*
CCn1cc(/C=C/C(=O)Nc2ccc(C)cc2Br)cn1	-82*
CN(C)c1ccc(NC(=O)Nc2csc3ccccc23)cc1	-141*
Clc1ccccc1CSc1nc2ccncc2[nH]1	-79*
Cc1ccc(Nc2nc(-c3cccnc3)cs2)cc1Cl	-175*
Cc1ccc(-c2csc(CC(N)=O)n2)cc1	-76*
Cc1cccc(N=C2NN=C(c3c(C)[nH]c4ccccc34)CS2)c1	-90*
S=C(Nc1ccc2nsnc2c1)N1CCCCCC1	-148*
CCc1ccc(S(=O)(=O)/N=C2\C=C(Nc3ccc(O)cc3)C(=O)c3ccccc32)cc1	101
Cc1cccc(CSc2ccc(-c3ccco3)nn2)c1	-174*
Cc1cc(/C=N/n2cnnc2)c(C)n1-c1ccc(OCc2ccccc2F)cc1	-82*
CCOc1ccc2nc(SCC)[nH]c2c1	-118*
Cc1ccc2nc(NC(=O)CSCc3ccccc3)sc2c1	-79*
CCC(=O)Nc1nnc(/C=C/c2ccc(OC)cc2)s1	-141*
CCn1c2ccccc2c2cc(NC(=O)C(=O)N3CCOCC3)ccc21	-63*
Cc1csc(NC(=O)c2ccc(C)o2)n1	-161*
SMILES	aSyn 5UTR act
CCn1cc(Br)c(C(=O)Nc2ccc(F)c(Cl)c2)n1	-110*
COc1cc(/C=N/NC(=O)c2ccccn2)cc2c1OCO2	-95*
CCc1ccc(-c2nnn(CCC(=O)OC)n2)cc1	77
O=C(c1cnn2c1NC(c1ccco1)CC2C(F)(F)F)N1CCN(c2cccc(Cl)c2)CC1 (stereo unspecified)	-71*
Cc1cccc(C(=O)Nc2ccc3ccccc3c2)c1	-111*
CC(=O)NC(=S)Nc1ccc2oc(-c3cc(F)c(F)cc3Cl)nc2c1	-111*
O=C(/C=C/c1ccc(F)cc1)NCCC1=CCCCC1	-105*
C/C(=N\OCc1cccc(C(=O)O)c1)c1ccc(Cl)cc1	104
O=C(/C=C/c1ccc([N+](=O)[O-])cc1)/C=C/c1ccco1	-215*
CC(=O)Oc1oc(-c2ccccc2)nc1/C=N/c1ccccn1	-72*
Cc1ccc(C(=O)N2CCN3C(=O)c4ccccc4C23c2ccc(Cl)cc2)cc1 (stereo unspecified)	-69*
CCCCc1ccc(-c2nc(-c3ccncc3)no2)cc1	91
O=C(Nc1cccc([N+](=O)[O-])c1)Nc1cccs1	-110*
O=c1oc(Nc2cccc(F)c2)nc2ccccc12	-64*
Cc1cc(/C=C(\C#N)C(=O)Nc2ccccc2)c(C)n1-c1cccnc1	-143*
O=C(Nc1cc(Cl)ccc1O)c1cc(-c2ccco2)on1	-233*
COc1cccc2c1C(=O)c1c(O)c3c(c(O)c1C2=O)C[C@@](O)(C(=O)CO)C[C@@H]3O[C@H]1C[C@H](N)[C@H](O)[C@H](C)O1	109
Cn1c(O)c(/C=N/NC(=O)c2cc3ccccc3cc2O)c2ccccc21	-84*
O=C(NCCc1ccccc1)c1n[nH]c2ccccc12	-144*
Clc1ccc(-c2nc3ccncc3[nH]2)cc1	-101*
COCc1cc(C)nc2sc(C(=O)Nc3ccccc3F)c(N)c12	-82*
O=S(=O)(Nc1cccc(-c2ccc(N3CCCCCC3)nn2)c1)c1cccc(F)c1	-108*
COc1cccc(-c2ccc3c(N)c(C(=O)NC4CC4)sc3n2)c1	-76*
COCCNC(=S)Nc1ccc(N2CCCCC2)cc1	-173*
Cc1ccc(NC(=O)CC(=O)c2ccccc2)cc1C	-117*
SMILES	aSyn 5UTR act
c1ccc2c(-n3cccn3)cccc2c1	-83*
O=[N+]([O-])c1ccccc1N/N=C\c1ccccc1F	-165*
Cc1cc(C)nc(Nc2n[nH]c(COc3ccccc3)n2)n1	-110*
CCCOc1ccc(C(=O)Nc2ccc(C)cc2[N+](=O)[O-])cc1	-72*
O=C(N/N=C/c1cn(-c2ccccc2)nc1-c1cc2ccccc2o1)c1ccccc1Br	-115*
O=C(CN1CC[n+]2c(-c3cccs3)csc21)c1ccc(-c2ccccc2)cc1	-65*
C/C(=N\Nc1cccc(C(F)(F)F)c1)c1ccc(O)cc1	-76*
Cc1ccc(C2=NNC(C(O)C(O)C(O)C(O)CO)S2)cc1 (stereo unspecified)	-103*
O=C(Nc1ccccc1)c1nnn(Cc2ccccc2)c1NC(=O)C(F)(F)F	-72*
CCOc1cc(/C=C(/C#N)C(=O)Nc2ccc(O)cc2)cc(Br)c1O	84
C/C(=N\NC(=O)c1ccccc1)c1ccc(N2CCCCC2)cc1	-86*
O=c1c2sccc2nc(SCc2cc(=O)n3cc(Br)ccc3n2)n1Cc1ccccn1	-90*
Fc1ccc(/C=N/NC(=S)Nc2ccc(Cl)cc2)cc1F	-132*
C=C(C)C(=O)Nc1nnc(-c2cccs2)s1	-94*
Cc1[nH]c(=O)c(C(=O)/C=C/c2ccccc2F)c2c1CCCC2	-364*
COc1cccc(/C=N/Nc2ncnc3scc(-c4ccccc4)c23)c1O	61
Cc1ccc(OCc2cc(C(=O)N3CCN(C4CCCCC4)CC3)no2)cc1C	-62*
CC(=O)Nc1ccc(S(=O)(=O)c2ccc([N+](=O)[O-])cc2)cc1	-72*
CCn1c(COc2ccc(C)cc2)nc2ccccc21	-126*
O=C(Cc1cccs1)Nc1nnc(-c2ccc(F)cc2)s1	-76*
COc1ccc(-n2ncc3c(Nc4cccc(C)c4)ncnc32)cc1	-202*
Cc1ccc(Nc2nc(-c3sc(N)nc3C)cs2)cc1	-134*
Cc1ccc(/C=C/C(=O)NCCc2ccccc2)o1	-99*
CCSc1ncnc2c1sc1nc3c(cc12)COC(C)(C)C3	-123*
CN(C)CCOc1nc(-c2ccccc2)nc2c1oc1ccccc12	-88*
SMILES	aSyn 5UTR act
COc1ccc(-n2c(C)c(C)c3c(NCCCO)ncnc32)cc1	-81*
c1ccc2c(CCNc3ncnc4nc[nH]c34)cccc2c1	-92*
Cc1cccc(N2CCN(C(=O)CNC(=O)c3ccccc3)CC2)c1C	-81*
CCOc1ccc(-c2ccc(SCC(=O)NCC3CCCO3)nn2)cc1 (stereo unspecified)	-67*
CCCc1ccc2oc(C(=O)N3CCC(COC)C3)c(C)c2c1 (stereo unspecified)	-113*
Cc1ccnc(NC(=O)c2sc3cc(Cl)ccc3c2Cl)c1	-140*
O=C(c1ccco1)n1nc(-c2ccc(Cl)cc2)nc1NCc1ccco1	-176*
CCN(CC)S(=O)(=O)c1ccc(/C=C/C(=O)Nc2cccc(F)c2)cc1	-83*
c1ccc(-c2csc(N3CCSCC3)n2)cc1	-90*
CCCCOC(=O)Nc1ccc(N2CCCCC2)cc1	-158*
COc1ccc(NC(=O)c2cccc3ccccc23)cc1	-96*
Cn1c(SCc2ccccc2)nnc1-c1cccs1	-147*
COc1cc(/C=C2\C(=O)N(CCC#N)N=C2C)ccc1OCC(=O)Nc1ccccc1	-164*
O=C(Cc1ccccc1)NNC(=S)NC(=O)c1cccs1	75
COc1cccc(C(=O)Nc2ccc(F)cc2F)c1	-114*
O=C(COc1ccccc1Cl)Nc1ccc2c(c1)OCO2	-145*
C/C(=N\NC(=O)OC(C)(C)C)c1ccccc1Br	-84*
